The results in this text go back to PubChem BioAssay AID602333 (Sanford-Burnham Center for Chemical Genomics, 2012).

Out of some 1,900 compounds screened, about 240 (13%) were called active. Not all results are given here. Values without a mark were called inactive.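 Rule for the calls: active = mean inhibition at least 40% at 20 µM, or signal 3 deviations below plate average, so some actives read negative; inactive = the rest.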

The inhibition is the drop in the measured response relative to a control, in per cent.

The target of this assay is Prothrombin (Bos taurus) (UniProt P00735). Briefly: bovine thrombin protease inhibition, confirmation, counter-screen for Rpn11 inhibitor project, biochemical, fluorescence polarization, single concentration (AID 602333).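 Note: plate controls were thrombin with DMSO for no effect and buffer wells lacking thrombin for full effect.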 The note with it: bovine thrombin cleavage of Ub4-pepOG, at 20 µM, hits give high values.
Sequence of Prothrombin (Bos taurus) (P00735 whole entry, looked up): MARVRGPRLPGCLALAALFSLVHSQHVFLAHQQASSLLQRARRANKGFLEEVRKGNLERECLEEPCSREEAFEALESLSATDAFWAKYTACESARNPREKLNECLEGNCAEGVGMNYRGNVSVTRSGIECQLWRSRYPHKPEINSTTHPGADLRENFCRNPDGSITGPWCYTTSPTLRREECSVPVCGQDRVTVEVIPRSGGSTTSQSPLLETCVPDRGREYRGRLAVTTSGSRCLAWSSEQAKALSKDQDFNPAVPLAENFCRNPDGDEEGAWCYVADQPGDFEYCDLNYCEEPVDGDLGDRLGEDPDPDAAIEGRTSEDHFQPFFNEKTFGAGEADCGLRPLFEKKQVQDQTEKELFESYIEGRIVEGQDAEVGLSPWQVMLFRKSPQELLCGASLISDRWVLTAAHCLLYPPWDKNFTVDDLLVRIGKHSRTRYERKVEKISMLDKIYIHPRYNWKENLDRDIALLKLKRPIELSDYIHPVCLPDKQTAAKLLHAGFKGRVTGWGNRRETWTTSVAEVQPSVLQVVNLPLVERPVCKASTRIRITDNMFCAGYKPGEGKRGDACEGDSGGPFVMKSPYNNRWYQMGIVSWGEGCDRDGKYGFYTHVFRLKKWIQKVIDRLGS
Regarding `CN(C)c1ccc(-n2cccc2/C=C2/SC(=Nc3ccc(F)cc3)NC2=O)cc1`, the inhibition is -29.3%.
For `CS(=O)(=O)c1ccc2c(c1)SC1=NC(=O)/C(=C/c3ccco3)C(=N)N12`, the inhibition is 26%.
To `CC(C)(C)NC(=O)CSC(=Nc1ccccc1F)NC#N` belongs 4.77%; to `Cc1c(NC(=O)CSc2cccc3cccnc23)c(=O)n(-c2ccccc2)n1C`, -11.3%; to `O=C(Nc1ccc(-c2nnc(-c3ccccc3)o2)cc1)c1ccc(Br)o1`, -5.94%.
Turning to `Cc1cc(/C=N/Nc2ccc([N+](=O)[O-])cn2)c(C)n1-c1cccc(C(=O)O)c1`, the inhibition was -0.18%.
For the compound `O=C(CSc1cccc2cccnc12)N/N=C/c1cccnc1`, the inhibition is -13.1%.
With `Oc1ccc(/C=N/Nc2nc(-c3ccccc3F)nc3ccccc23)c(O)c1`, the inhibition is 5.18%.
Then `CN=c1scc(-c2cc(OC)ccc2OC)n1/N=C/c1c(C)[nH]c2ccccc12`, with 30%; and `COc1cc(/C=C2/SC(=S)N(Cc3ccccc3)C2=O)cc(OC)c1O`, with 30.8%; and `CC(=O)/C(=N\Nc1ccc(Cl)cc1Cl)Sc1cccc2cccnc12`, with 1.24%.
To `CCCCCCCCCCOC(=O)Cn1c(COc2cccc(OC)c2)[n+](C)c2ccccc21` belongs -11.8%; to `COc1cccc(-c2nn(-c3ccccc3)cc2/C=C(\C#N)C(=O)NCCCn2ccnc2)c1`, 3.86%; to `N#Cc1ccc(C(=O)Nc2cccc3cccnc23)c(F)c1`, -28.1%.
Then `O=C(OCc1cc2ccccc2[nH]c1=O)c1cccnc1`, with -12.2%.
In the case of `Cc1ccc(NC(=O)CN2CCc3ccccc3C2)cc1`, the inhibition was -14.3%.
With `CCN1CCCC1CNC(=O)c1cc2c(=O)n(C)c3ccccc3c2n1C` (stereo not drawn), the inhibition is -4.94%.
In the case of `COc1ccc(CC(=O)Nc2ccc(-c3nnc(-c4ccc(C)cc4)o3)cc2)cc1`, the inhibition is -14.6%.
Then `CCOc1ccc(-n2c(O)c(/C=N/Nc3nnc(C)c(=O)[nH]3)c3ccccc3c2=O)cc1`, with -1.67%; and `CCc1ccc(NC(=O)CS(=O)CC(=O)NCCCc2ccccc2)cc1` (stereo not drawn), with 5.42%.
To `COc1ccc2[nH]c(=O)c(-c3noc(-c4ccc(F)cc4)n3)cc2c1` belongs 2.93%; to `COc1cccc(NC(=O)C(C)Oc2ccccc2)c1` (stereo not drawn), -2.75%.
Consider `CC(=O)c1sc(N/N=C/c2ccc(C(C)C)cc2)nc1C`, for which the inhibition is -6.77%.
